Data from PubChem BioAssay (NCATS).
Unmarked numbers belong to inactive results. Results filed as inconclusive are left out. Where a call stands in place of a potency, no number is given. The source made the active and inactive calls. Calls follow the shape of the dose curve; as a rule, active = well fitted curve in the direction sought with a large enough effect; inconclusive = small, poorly fitted or top-dose-only effect, or another doubt; inactive = no such curve, though single readings can be large; an effect the other way counts as inactive or inconclusive.

Columns and labels:
[1] = OV-KATE Cancer Cell Toxicity qHTS against the NCATS CANVASS Library (AID 1347345)
Method in brief: (§1)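 Step one: seed 1000 cells per well. Step two: incubate 4 h. Step three: add test compounds in 11 concentrations. Step four: culture 72 h, then add CellTiter-Glo and record luminescence after 15min.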

[2] = UWB1.289 Cancer Cell Toxicity qHTS against the NCATS CANVASS Library (AID 1347347); also: nearly all actives have a fitted effect of over 60% in size; also: potency is read from the fitted curve at half-maximal effect
Method in brief: as §1

[3] = OV-SAHO Cancer Cell Toxicity qHTS against the NCATS CANVASS Library (AID 1347348); also: nearly all actives have a fitted effect of over 55% in size; also: potency is read from the fitted curve at half-maximal effect
Method in brief: as §1

[4] = Panc-1005 Cancer Cell Toxicity qHTS against the NCATS CANVASS Library (AID 1347349); also: nearly all actives have a fitted effect of over 60% in size; also: potency is read from the fitted curve at half-maximal effect
Method in brief: as §1

[5] = SW1088 Cancer Cell Toxicity qHTS against the NCATS CANVASS Library (AID 1347350); also: nearly all actives have a fitted effect of over 75% in size; also: potency is read from the fitted curve at half-maximal effect
Method in brief: as §1

[6] = U-118MG Cancer Cell Toxicity qHTS against the NCATS CANVASS Library (AID 1347351); also: potency is read from the fitted curve at half-maximal effect
Method in brief: as §1

[7] = HEK293 24hr Apoptosis Induction qHTS against the NCATS CANVASS Library (AID 1347359)
Method in brief: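 HEK293 cells, 500 per well, exposed to an 11-point compound series for 24 hours at 37 degrees C. Caspase 3/7 activity read by Caspase-Glo luminescence (DEVD substrate) after 15 min at room temperature.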

[8] = KB-8-5-11 Cancer Cell Toxicity qHTS against the NCATS CANVASS Library (AID 1347364); also: nearly all actives have a fitted effect of over 75% in size; also: potency is read from the fitted curve at half-maximal effect
Method in brief: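 Viability read as CellTiter-Glo luminescence after 72 h at 37 °C, 5% CO2. 11-point compound series on 500 KB-8-5-11 cells/well in DMEM/10% FBS. Follow-up plating included 1 uM tariquidar in the medium.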

[9] = target: Nuclear receptor subfamily 1 group I member 3 (Homo sapiens) (UniProt Q14994); assay: qHTS for Constitutive Androstane Receptor (CAR) Antagonist screened against the NCATS CANVASS Library (AID 1347372); also: potency is read from the fitted curve at half-maximal effect
Sequence of Nuclear receptor subfamily 1 group I member 3 (Homo sapiens) (Q14994 whole entry, looked up): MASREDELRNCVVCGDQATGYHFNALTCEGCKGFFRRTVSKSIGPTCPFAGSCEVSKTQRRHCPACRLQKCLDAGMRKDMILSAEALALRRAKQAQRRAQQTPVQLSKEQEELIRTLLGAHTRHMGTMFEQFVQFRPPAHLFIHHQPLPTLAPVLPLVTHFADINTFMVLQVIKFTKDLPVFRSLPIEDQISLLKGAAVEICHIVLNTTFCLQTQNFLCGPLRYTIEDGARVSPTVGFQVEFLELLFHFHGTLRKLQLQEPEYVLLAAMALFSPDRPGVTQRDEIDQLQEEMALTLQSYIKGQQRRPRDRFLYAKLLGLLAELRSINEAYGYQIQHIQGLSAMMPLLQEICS
Method in brief: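 Luminescence readout (ONE-Glo, 30 min RT) of CYP2B6-2.2kb reporter in HepG2-hCAR cells after 24hr, 37C treatment with compound against 50 nM CITCO; CellTiter-Fluor viability read beforehand.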

[10] = qHTS for Hypoxia signaling pathway (HIF-1) antagonists against the NCATS CANVASS Library (AID 1347374); also: nearly all actives have a fitted effect of over 60% in size; also: potency is read from the fitted curve at half-maximal effect
Method in brief: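 Antagonism scored as loss of CoCl2-driven (60 uM stock added) HRE beta-lactamase signal, read by CCF4 FRET at 460/530 nm. Compounds were tested in an 11-point series on ME-180 reporter cells for 17 hrs at 37C, with parallel CellTiter-Glo cytotoxicity.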

[11] = DH5-alpha competent E. coli microbial cell viability qHTS against the NCATS CANVASS Library (AID 1347377); conditions: outcome: dose series up to 46.1 µM unless noted
Method in brief: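 Bacterial viability as ATP-dependent luminescence (BacTiter-Glo), read after overnight 37 °C exposure of DH5-alpha competent E. coli to compounds in 11-point titration.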

[12] = Cytotoxicity qHTS for assessment of Hepg2 cells membrane integrity screened against the NCATS CANVASS Library (AID 1347387)
Method in brief: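 Membrane damage quantified as fluorescent LDH-release signal (ex 560, em 590 nm) in HepG2 cells treated 5 hr at 37C. qHTS format, 11 concentrations spanning 0.59 nM - 46 uM final, cells plated at 2000 per well the night before.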

[13] = qHTS for activators of Nrf2/ARE signaling pathway screened against the NCATS CANVASS Library (AID 1347391); also: nearly all actives have a fitted effect of over 60% in size; also: potency is read from the fitted curve at half-maximal effect
Method in brief: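 Eleven-point qHTS, 16 h treatment of HepG2 cells carrying an ARE-driven beta-lactamase reporter; CCF4 ratio read (405 nm excitation, 460 and 530 nm emission), with CellTiter-Glo ATP luminescence for viability.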

[14] = qHTS for activators of dead-cell proteases activity screened against the NCATS CANVASS Library (AID 1347392);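 also: luminescence from protease leaking out of membrane-damaged cells cleaving impermeant substrate; rising signal means more cytotoxicity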
Method in brief: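 HepG2, 2000 cells/well, 18 h attach; cpd 11-pt, 5 h 37C 5% CO2; CytoTox-Glo (AAF-aminoluciferin) 15 min RT; luminescence read.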

[15] = A2780 Cisplatin Sensitive Ovarian Cancer Cell Toxicity qHTS against the NCATS CANVASS Library (AID 1347353); also: nearly all actives have a fitted effect of over 60% in size; also: potency is read from the fitted curve at half-maximal effect
Method in brief: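 Cisplatin-sensitive A2780 ovarian cells (750/well) received compound in 11 concentrations, and were incubated 72 h at 37 °C. ATP content was measured by ATPLite luminescence; bortezomib served as control.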

[16] = test system: NAD(P)H diaphorase (Clostridium kluyveri); assay: Diaphorse counterscreen qHTS: Assay Interference Panel against the NCATS CANVASS Library (AID 1347362); also: potency is read from the fitted curve at half-maximal effect
Method in brief: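 Clostridium kluyveri diaphorase in PBS + 0.01% Tween-20 preincubated 15 min with compounds. Resazurin and NADH then added for 5 min at room temperature in the dark; resorufin fluorescence read (ex 525, em 598).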

[17] = target: Luciferin 4-monooxygenase (Photinus pyralis) (UniProt P08659); assay: Firefly luciferase counterscreen qHTS: Assay Interference Panel against the NCATS CANVASS Library (AID 1347363); also: series mostly up to about 57 µM
Sequence of Luciferin 4-monooxygenase (Photinus pyralis) (P08659 whole entry, looked up): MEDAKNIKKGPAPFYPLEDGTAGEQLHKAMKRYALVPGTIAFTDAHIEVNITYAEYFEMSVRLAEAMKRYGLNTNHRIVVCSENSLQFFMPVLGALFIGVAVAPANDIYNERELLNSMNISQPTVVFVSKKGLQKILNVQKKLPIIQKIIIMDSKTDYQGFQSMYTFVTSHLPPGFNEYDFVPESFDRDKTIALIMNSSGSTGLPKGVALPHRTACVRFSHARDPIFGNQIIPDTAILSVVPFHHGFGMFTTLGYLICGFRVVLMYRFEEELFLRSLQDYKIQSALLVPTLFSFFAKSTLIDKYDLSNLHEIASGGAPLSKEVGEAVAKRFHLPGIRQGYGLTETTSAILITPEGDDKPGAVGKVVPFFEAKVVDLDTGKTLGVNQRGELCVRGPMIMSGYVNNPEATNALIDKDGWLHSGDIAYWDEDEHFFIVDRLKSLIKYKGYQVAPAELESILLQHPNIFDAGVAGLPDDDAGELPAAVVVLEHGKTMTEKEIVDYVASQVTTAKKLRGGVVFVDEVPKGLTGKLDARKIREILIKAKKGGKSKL
Method in brief: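 Purified P. pyralis luciferase (0.04 ug/mL, 4x reagent) added to Tris-acetate buffer with 0.013 mM D-luciferin, 0.013 mM ATP and 13.3 mM Mg-acetate; compounds preincubated 15 min, then luminescence read after 5 min, RT.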

[18] = qHTS for Hypoxia signaling pathway (HIF-1) agonists against the NCATS CANVASS Library (AID 1347375)
Method in brief: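 Beta-lactamase reporter under HRE control in ME-180 cells; compounds (11-point qHTS series) added after 5 hrs plating, then 17 hrs at 37C. FRET substrate read after 2 hr; same-well CellTiter-Glo luminescence gave viability and normalization.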

[19] = qHTS for inhibitors of ER calcium dysfunction: SERCaMP assay screened against the NCATS CANVASS Library (AID 1347393); also: nearly all actives have a fitted effect of over 40% in size; also: potency is read from the fitted curve at half-maximal effect
Method in brief: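 SH-SY5Y GLuc-SERCaMP, 1000 cells/well, 4 h attach; cpd 16 h, 37C/5% CO2; thapsigargin (added as 6x 600 nM) 4 h; coelenterazine; luminescence. Reduced reporter release = ER Ca stabilization.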

[20] = HPAF-II Cancer Cell Toxicity qHTS against the NCATS CANVASS Library (AID 1347346); also: nearly all actives have a fitted effect of over 55% in size; also: potency is read from the fitted curve at half-maximal effect
Method in brief: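 Cytotoxicity read-out was CellTiter-Glo luminescence after 72 h at 37 degrees C exposure of HPAF-II cells (1000/well) to compounds in an 11-point titration.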

Compound | Potency [1] | Potency [2] | Potency [3] | Potency [4] | Potency [5] | Potency [6] | Potency [7] | Potency [8] | Potency [9] | Potency [10] | outcome [11] | outcome [12] | Potency [13] | Potency [14] | Potency [15] | Potency [16] | Potency [17] | outcome [18] | Potency [19] | Potency [20]
CO[C@H]1[C@@H](OC(=O)/C(C)=C\[C@@H]2O[C@@H]2[C@H]2O[C@H]2C)[C@H](O)[C@H](OCC23C[C@@H]4[C@H](C)CC[C@H]4C4(C=O)CC2C=C(C(C)C)C34C(=O)O)O[C@@H]1C (stereo partly specified) | inactive | inactive | inactive | inactive | inactive | inactive | inactive | inactive | inactive | inactive | inactive | inactive | 16.6 µM (active) | inactive |  |  |  |  |  | 
C=C1CC[C@@H](Br)C(C)(C)[C@]12CC=C(C)C(=O)C2 | inactive | inactive | inactive | inactive |  | inactive |  | inactive | inactive | inactive |  | inactive | 16.6 µM (active) | inactive | inactive | inactive | inactive | inactive |  | 
Cc1occ2c1C(=O)c1c(cc(O)c(O)c1O)C2=O | inactive |  |  |  | 5.95 µM (active) | 13.3 µM (active) |  |  | inactive |  | inactive | inactive |  |  |  |  | inactive | inactive |  | 
C=C1CC[C@@H](O[C@H]2C[C@@](O)([C@H](C)NC(=O)c3[nH]c(C)c(Cl)c3Cl)[C@H](O)[C@@H](C)O2)[C@@H]2C=C[C@H](C)C(/C(O)=C3/C(=O)[C@H](C(C)C)N([C@@H]4O[C@H](C)[C@H](OC(N)=O)[C@H](OC(C)=O)[C@@H]4OC)C3=O)[C@@H]12 (stereo partly specified) | inactive |  |  |  | 5.95 µM (active) | inactive |  | inactive | inactive | 16.7 µM (active) |  | inactive | inactive | inactive |  | inactive |  | inactive | inactive | 
CC[C@H]1[C@H](C)[C@H](c2cc(OC)c(OC)cc2OC)[C@@H](C)[C@H](c2cc(OC)c(OC)cc2OC)[C@@]12C=C(OC)C(=O)C=C2OC | inactive |  | 21.1 µM (active) |  | 18.8 µM (active) |  |  |  | inactive |  | inactive | inactive | 14.8 µM (active) | inactive | 14.8 µM (active) | 21.6 µM (active) | inactive |  |  | 
C[C@]12CC[C@]3(C1)[C@H](CC2=O)C[C@@H](OC(=O)c1ccccc1)[C@H]1[C@](C)(C(=O)O)CCC[C@@]13C | inactive |  |  |  | 1.49 µM (active) | inactive | inactive |  |  |  |  | inactive | 3.71 µM (active) | inactive | 16.6 µM (active) |  | inactive |  | inactive | 
C/C(=C\CC[C@@H](C)[C@H]1CC[C@]2(C)C3=CCC4C(C)(C)[C@@H](O)C[C@@H](O)[C@]4(C)C3[C@H](O)C[C@@]12C)CO (stereo partly specified) | inactive |  |  |  |  | inactive | inactive |  | inactive | 14.9 µM (active) |  |  |  |  |  |  |  |  |  | 
O=c1cc(-c2ccc(O)c(O)c2)oc2cc(O[C@@H]3O[C@H](CO)[C@@H](O)[C@H](O)[C@H]3O)cc(O)c12 | inactive | 1.18 µM (active) | 16.7 µM (active) |  |  | inactive | inactive |  | inactive | inactive | inactive | inactive | inactive | inactive |  |  | inactive |  | 38.4 µM (active) | 
CC(C)=CC[C@H]1C[C@@]2(CC=C(C)C)C(=O)[C@](CC=C(C)C)(C(=O)C(C(=O)c3ccccc3)=C2O)C1(C)C |  | 8.38 µM (active) | 14.9 µM (active) | 13.3 µM (active) | 4.21 µM (active) |  | inactive | 20.9 µM (active) | inactive | 5.94 µM (active) | inactive | inactive | inactive |  | 14.8 µM (active) |  | inactive | inactive | 30.5 µM (active) | 6.68 µM (active)
O=C1CC2OCC=C3CN4C5CC3C2[C@@H]2N1c1ccccc1[C@]52C[C@@H]4C1=C[C@H]2C3CC4N(CC[C@@]45c4ccccc4N(C1=O)[C@@H]25)C/C3=C/CO (stereo partly specified) | inactive |  |  | 16.8 µM (active) |  |  | inactive | 18.7 µM (active) |  |  | inactive |  | 1.66 µM (active) | inactive | 7.43 µM (active) | inactive | inactive | inactive |  | 21.1 µM (active)
C=CC(CCCCC)C1C(=O)NC(=O)C1C(=O)C1C2C(C)CC(C(=O)O)CC2CC1(O)C(=O)/C=C/C (stereo unspecified) | inactive | inactive | inactive | inactive |  | inactive | inactive | inactive |  | 8.38 µM (active) | inactive | inactive | 2.09 µM (active) |  |  | inactive | inactive | inactive | inactive | 
CCC(=O)CCCCC[C@@H]1NC(=O)[C@H]2CCCCN2C(=O)[C@H](C(C)C)NC(=O)[C@H](Cc2cn(OC)c3ccccc23)NC1=O |  | 7.47 µM (active) | 14.9 µM (active) | 4.21 µM (active) | 13.3 µM (active) | 3.75 µM (active) |  |  | 11.7 µM (active) | inactive |  |  | inactive | inactive | 5.26 µM (active) | inactive | inactive | inactive | inactive | 2.98 µM (active)
CC(C)C[C@@H]1c2c(O)c(C=O)c(O)c(C=O)c2O[C@]2(C)C=C[C@@H](C(C)C)C[C@H]12 | inactive |  |  | inactive |  | inactive | inactive | inactive | inactive |  | inactive |  | inactive | inactive | inactive | inactive | inactive | inactive | inactive | inactive
